A short description of assay [1]: A CellTox Green Cytotoxicity Assay to monitor cytotoxicity in HepG2 cells - 8 hour (AID 1224890). Further: nearly all actives have a fitted effect of over 45% in size. Put shortly: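 Cytotoxicity was tracked as dead-cell DNA fluorescence in HepG2 cells treated with test compounds at 37 C; each time-point value comes from one kinetic series spanning 0, 8, 16, 24, 32 and 40 h.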
Assay [2] in a line: qHTS assay to identify small molecule antagonists of the estrogen receptor alpha (ER-alpha) signaling pathway using the BG1 cell line in the presence of 0.1 nM 17-beta-estradiol - cell viability counter screen (AID 1259241). Further: nearly all actives have a fitted effect of over 40% in size. Put shortly: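 VM7Luc4E2 cells (endogenous ER-alpha, 4×ERE-luciferase), hormone-starved 5 days in charcoal-stripped FBS, were treated with compounds plus 0.1 nM 17beta-estradiol for 22 hr at 37C; viability read in same wells as CellTiter-Fluor live-cell protease fluorescence.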
(Quantitative high-throughput screening tests each substance at several concentrations.)

Assay [3] in a line: qHTS assay to identify small molecule antagonists of the androgen receptor (AR) signaling pathway using the MDA cell line in the presence of 0.5 nM R1881 - cell viability counter screen (AID 1259242). Further: nearly all actives have a fitted effect of over 45% in size. The gist of the method:
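Cells seeded at 3,000/well and allowed 5 hr at 37C, 0% CO2 before compound transfer and R1881 (0.5 nM final) addition; 16 hr later, live-cell protease fluorescence indicated cytotoxicity.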

The target in assay [4] is Estrogen receptor (Homo sapiens) (UniProt P03372). The assay can be described thus: qHTS assay to identify small molecule antagonists of the estrogen receptor alpha (ER-alpha) signaling pathway using the BG1 cell line in the presence of 0.1 nM 17-beta-estradiol (AID 1259244). Further: nearly all actives have a fitted effect of over 50% in size. Put shortly:
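Luciferase signal from VM7Luc4E2 ERE-reporter cells, co-dosed with test compound and 0.1 nM final 17beta-estradiol for 22 h, read with ONE-Glo.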

A short description of assay [5]: qHTS assay to identify small molecule phospholipidosis (PLD) inducers (AID 1259344; active means well fitted curve in the direction sought with a large enough effect; an effect the other way counts as inactive or inconclusive). The gist of the method:
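Read-out is LipidTOX Red fluorescence (ex 595/em 615) imaged in HepG2 cells after 24 h compound exposure at 37 C, with Hoechst nuclear counterstain (ex 352/em 461) allowing per-cell normalisation.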

Assay [6] is described as follows: qHTS assay to identify small molecule HDAC inhibitors (AID 1259364). Further: potency means the concentration at half of the fitted maximal effect.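 Further: wild-type HCT-116 cells with endogenous class I/II HDAC activity; nearly all actives have a fitted effect of over 45% in size.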 Put shortly: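 HCT-116 wt cells, 1,500/well, overnight attach. Compounds (DMSO) 2 h, 37 °C. HDAC-Glo I/II, 30 min RT. Luminescence.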
Assay [7] can be described thus: qHTS assay to identify small molecule HDAC inhibitors - cell viability counter screen (AID 1259365). Further: series mostly up to about 92 µM; nearly all actives have a fitted effect of over 50% in size. The gist of the method:
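Wild-type HCT-116 cells were seeded at 1,500 per well, incubated overnight at 37 C, then exposed to compounds in DMSO for 2hr. Viability was read by CellTiter-Glo luminescence after 30min at room temperature.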

The nature of assay [8]: qHTS assay to identify small molecule agonists of the sonic hedgehog signaling (Shh) pathway - cell viability counter screen (AID 1259366). Further: nearly all actives have a fitted effect of over 50% in size. Further: potency means the concentration at half of the fitted maximal effect. The gist of the method:
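NIH/3T3-derived 3T3 Gli1-Luc cells (stable Gli1-responsive firefly luciferase reporter) were seeded, rested 4 hr at 37 C/5% CO2, then exposed to compounds in DMSO for 24 hr; viability was read by CellTiter-Fluor fluorescence in the same wells.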

The nature of assay [9]: qHTS assay to identify small molecule antagonists of the sonic hedgehog signaling (Shh) pathway - cell viability counter screen (AID 1259367). Further: nearly all actives have a fitted effect of over 55% in size. Further: potency means the concentration at half of the fitted maximal effect. The gist of the method:
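Fluorescence read-out (CellTiter-Fluor, 1 hr at 37C) taken after 23 hr compound treatment of 3T3 Gli1-Luc cells stimulated with conditioned medium. Cells were seeded at 2,000 per well and pre-incubated 4 hr.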

Assay [10] is described as follows: qHTS assay to identify small molecule agonists of the sonic hedgehog signaling (Shh) pathway (AID 1259368; calls by dose curve; further: series mostly up to about 92 µM; nearly all actives have a fitted effect of over 15% in size). The gist of the method: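 Following a 24 hr incubation with DMSO-dissolved compounds at 37 C, 5% CO2, Gli1-Luc NIH/3T3-derived cells received luciferase reagent for 30 min at room temperature prior to luminescence measurement.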
A short description of assay [11]: qHTS assay to identify small molecule antagonists of the sonic hedgehog signaling (Shh) pathway (AID 1259369; calls by dose curve; further: nearly all actives have a fitted effect of over 45% in size; further: potency means the concentration at half of the fitted maximal effect). The gist of the method:
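Read-out is luminescence from a firefly luciferase gene controlled by the Gli1 response element, in 3T3Gli1-Luc cells pre-incubated 4hr then exposed to compounds and conditioned medium for 24hr.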

Assay [12] is described as follows: qHTS assay to identify small molecule agonists of the androgen receptor (AR) signaling pathway in the presence of an antagonist - cell viability counter screen (AID 1259379).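 Further: MDA-kb2 human breast cancer cells carrying an MMTV luciferase reporter; series mostly up to about 92 µM; nearly all actives have a fitted effect of over 25% in size.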 The gist of the method: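 Each compound was tested at 15 concentrations on MDA-kb2 cells in the presence of 3.0uM nilutamide. Viability was measured by CellTiter-Fluor fluorescence after a 16 hr incubation at 37C in a CO2-free atmosphere.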

Assay [13] is described as follows: qHTS assay to identify small molecule agonists of the estrogen receptor beta (ER-beta) signaling pathway - cell viability counter screen (AID 1259380). Further: nearly all actives have a fitted effect of over 30% in size. The gist of the method:
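Compounds dissolved in DMSO were pin-transferred onto ER-beta-UAS-bla HEK293T cells that had settled 6 hr, and exposure ran 16 hr at 37C. Following the reporter read, CellTiter-Glo luminescence after 30 min at room temperature indicated cytotoxicity.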

The target in assay [14] is Estrogen receptor (Homo sapiens) (UniProt P03372). Kind of assay: qHTS assay to identify small molecule agonists of the estrogen receptor alpha (ER-alpha) signaling pathway in the presence of an antagonist (AID 1259383; calls by dose curve; further: nearly all actives have a fitted effect of over 15% in size; further: potency means the concentration at half of the fitted maximal effect; on activation: top concentration of the series differs between compounds). The gist of the method: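 Luminescent ERE-luciferase reporter, VM7Luc4E2 cells (endogenous ER-alpha); 10.0nM ICI-182,780 final; 15-point compound titration; 22hr at 37C; ONE-Glo, 30min RT.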

Assay [15] is described as follows: qHTS assay to identify small molecule agonists or antagonists of the thyroid stimulating hormone receptor (TSHR) signaling pathway - wild type cell line counter screen (AID 1259384; calls by dose curve). The gist of the method: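 Wild-type Hek293 cells, 800/well, 18 h at 37C, then compound with Ro20-1724 for 30 min RT. cAMP by HTRF (cAMP-d2/anti-cAMP cryptate), 1 h RT, fluorescence read. 15 concentrations, triplicates.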

The target of assay [16] is Estrogen receptor beta (Homo sapiens) (UniProt Q92731). The assay can be described thus: qHTS assay to identify small molecule agonists of the estrogen receptor beta (ER-beta) signaling pathway (AID 1259377; active means well fitted activation curve with a large enough effect in the signal ratio in the repeat runs, not every such curve was filed as active; the % refers to the signal ratio). The gist of the method:
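ER-beta-UAS-bla HEK293T (GripTite) cells carrying a UAS-driven beta-lactamase reporter, in medium with 2% charcoal-stripped FBS, were exposed to compounds for 16 hr at 37C; LiveBLAzer B/G FRET substrate was then added and fluorescence read after 2 hours at room temperature.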

Assay [17] has the same target. The assay can be described thus: qHTS assay to identify small molecule antagonists of the estrogen receptor beta (ER-beta) signaling pathway (AID 1259378; active means well fitted inhibition curve with a large enough effect in the signal ratio in the repeat runs, not every such curve was filed as active; the % refers to the signal ratio). Put shortly:
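ER-beta-UAS-bla HEK293T cells in 2% charcoal-stripped FBS medium treated with compound plus 1nM final 17-beta-estradiol for 16 hr at 37C. Beta-lactamase reporter read by FRET substrate fluorescence after 2 hours at room temperature.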

The target of assay [18] is Androgen receptor (Homo sapiens) (UniProt P10275). The assay can be described thus: qHTS assay to identify small molecule antagonists of the androgen receptor (AR) signaling pathway using the MDA cell line in the presence of 0.5 nM R1881 (AID 1259243). Further: nearly all actives have a fitted effect of over 50% in size. Put shortly:
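Luminescence from an AR/GR-responsive MMTV-luciferase construct in MDA-kb2 breast carcinoma cells, read 30 min after ONE-Glo, following 16 hr co-treatment with compounds and 0.5 nM R1881.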

For assay [19] the target is unchanged. The assay can be described thus: qHTS assay to identify small molecule agonists of the androgen receptor (AR) signaling pathway in the presence of an antagonist (AID 1259381; calls by dose curve; further: nearly all actives have a fitted effect of over 15% in size; further: potency means the concentration at half of the fitted maximal effect). Put shortly: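 Plated MDA-kb2 cells (3,000/well) were pre-incubated 5hr, given nilutamide (3.0uM final) or buffer, then dosed with compounds in DMSO at 15 concentrations. Luciferase activity was quantified by luminescence after 16hr at 37C.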

Assay [20] can be described thus: qHTS assay to identify small molecule antagonists of the estrogen receptor beta (ER-beta) signaling pathway - cell viability counter screen (AID 1259382). Further: series mostly up to about 92 µM; nearly all actives have a fitted effect of over 55% in size. The gist of the method: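 CellTiter-Glo ATP luminescence measured after the LiveBLAzer read in the same wells; ER-beta-UAS-bla HEK293T cells, 16 hr compound treatment with 1nM 17-beta-estradiol agonist at 37C, 5% CO2.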

Where “and” joins values, the source holds several entries; their conditions need not be identical. Equal entries are not always repeated. Records with an inconclusive call do not appear. Calls of active or inactive are those of the source. Unless noted, the call rests on the fitted dose curve; in most records, active means well fitted curve in the direction sought with a large enough effect in the repeat runs; inconclusive means weak or mixed curves; inactive means no such curve, though single readings can be large; an effect the other way counts as inactive or inconclusive.

Estrogen receptor beta (Homo sapiens), sequence (Q92731 whole entry, looked up): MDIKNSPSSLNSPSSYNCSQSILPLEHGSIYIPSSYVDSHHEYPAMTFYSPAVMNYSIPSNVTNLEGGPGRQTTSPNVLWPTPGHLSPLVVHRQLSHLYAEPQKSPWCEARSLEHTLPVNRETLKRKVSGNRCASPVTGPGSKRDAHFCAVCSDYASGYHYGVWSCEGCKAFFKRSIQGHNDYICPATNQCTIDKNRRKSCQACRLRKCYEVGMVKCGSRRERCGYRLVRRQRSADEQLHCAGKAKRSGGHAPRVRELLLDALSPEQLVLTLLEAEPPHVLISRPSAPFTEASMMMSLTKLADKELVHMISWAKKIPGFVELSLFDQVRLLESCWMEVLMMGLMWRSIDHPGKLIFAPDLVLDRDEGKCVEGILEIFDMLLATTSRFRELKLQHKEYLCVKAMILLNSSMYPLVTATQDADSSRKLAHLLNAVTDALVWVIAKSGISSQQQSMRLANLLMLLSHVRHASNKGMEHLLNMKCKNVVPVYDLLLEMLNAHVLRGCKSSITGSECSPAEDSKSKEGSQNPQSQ
Androgen receptor (Homo sapiens), sequence (P10275 whole entry, looked up): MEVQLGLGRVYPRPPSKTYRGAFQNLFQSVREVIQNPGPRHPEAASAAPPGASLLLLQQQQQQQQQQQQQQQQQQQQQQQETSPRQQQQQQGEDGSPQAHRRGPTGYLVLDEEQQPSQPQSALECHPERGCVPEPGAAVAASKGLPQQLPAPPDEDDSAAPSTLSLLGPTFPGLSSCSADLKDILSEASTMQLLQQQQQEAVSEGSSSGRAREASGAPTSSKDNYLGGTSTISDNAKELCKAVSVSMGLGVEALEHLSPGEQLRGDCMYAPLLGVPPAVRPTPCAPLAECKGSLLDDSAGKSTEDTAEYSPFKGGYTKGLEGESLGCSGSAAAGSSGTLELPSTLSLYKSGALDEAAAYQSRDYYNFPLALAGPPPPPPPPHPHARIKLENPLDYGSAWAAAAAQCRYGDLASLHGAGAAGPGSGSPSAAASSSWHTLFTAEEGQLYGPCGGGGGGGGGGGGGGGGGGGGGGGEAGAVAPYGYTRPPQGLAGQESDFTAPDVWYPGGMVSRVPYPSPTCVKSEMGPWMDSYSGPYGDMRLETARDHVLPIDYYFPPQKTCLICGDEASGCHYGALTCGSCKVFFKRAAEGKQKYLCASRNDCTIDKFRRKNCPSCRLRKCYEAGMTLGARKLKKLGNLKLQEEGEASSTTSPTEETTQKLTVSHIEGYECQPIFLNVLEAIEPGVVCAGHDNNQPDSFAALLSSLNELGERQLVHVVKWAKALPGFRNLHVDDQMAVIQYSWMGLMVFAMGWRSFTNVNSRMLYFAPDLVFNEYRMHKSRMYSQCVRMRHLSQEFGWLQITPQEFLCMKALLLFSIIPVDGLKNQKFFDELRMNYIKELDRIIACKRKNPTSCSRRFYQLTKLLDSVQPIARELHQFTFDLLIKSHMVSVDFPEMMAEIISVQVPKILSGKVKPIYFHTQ
Estrogen receptor (Homo sapiens), sequence (P03372 whole entry, looked up): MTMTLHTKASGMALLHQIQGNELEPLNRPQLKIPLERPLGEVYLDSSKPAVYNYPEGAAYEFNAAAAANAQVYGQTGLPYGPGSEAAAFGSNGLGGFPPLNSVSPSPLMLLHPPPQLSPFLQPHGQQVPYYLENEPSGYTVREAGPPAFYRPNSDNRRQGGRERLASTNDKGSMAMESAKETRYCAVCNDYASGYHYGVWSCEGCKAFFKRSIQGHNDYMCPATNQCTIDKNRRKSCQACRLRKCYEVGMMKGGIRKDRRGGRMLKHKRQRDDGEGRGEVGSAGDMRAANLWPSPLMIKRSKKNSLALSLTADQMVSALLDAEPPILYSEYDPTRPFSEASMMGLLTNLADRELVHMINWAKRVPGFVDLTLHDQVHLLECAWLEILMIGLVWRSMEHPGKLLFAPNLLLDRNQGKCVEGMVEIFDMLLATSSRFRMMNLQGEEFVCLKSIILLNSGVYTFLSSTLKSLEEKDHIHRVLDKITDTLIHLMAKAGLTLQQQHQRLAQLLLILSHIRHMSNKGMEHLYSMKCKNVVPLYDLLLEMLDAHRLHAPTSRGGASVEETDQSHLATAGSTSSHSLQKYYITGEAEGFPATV

On to `O=C(O)CCC(=O)O`, for which the Potency entry in assay [1], in [2], in [3], in [4], in [6] and in [8] was “inactive” each time. Also, the Potency entry in assay [9], in [11], in [12], in assay [13] and in assay [14] was “inactive” throughout. The result in assay [5], in [7], in assay [10] and in assay [15] was inactive.

On to `Cc1noc(NS(=O)(=O)c2ccc(N)cc2)c1C`, for which the Potency entry in [1], in [2], in [3], in [4], in assay [6] and in assay [9] was “inactive” each time. The Potency entry in [11], in assay [17], in [12], in [13] and in assay [14] was “inactive” each time. Also, the result in assay [5], in assay [7], in assay [10], in [16] and in assay [15] was inactive.

For `Oc1ccc(/C=C/c2cc(O)cc(O)c2)cc1`, the Potency result in assay [2], in [3], in assay [18], in assay [4], in assay [12] and in [13] was “inactive” throughout. For the same compound, the Potency result in assay [20] was “inactive”. The call in assay [5], in assay [7], in [10] and in [15] was inactive. Moreover, the Potency was 1.95 µM (active) and 1.22 µM (active) and 2.98 µM (active) in assay [6]; 21.9 µM (active) and 24.3 µM (active) in assay [8]; 30.9 µM (active) and 27.3 µM (active) in assay [9]; 9.78 µM (active) and 17.2 µM (active) in [11]; 1950 nM (active) in assay [19]; 4.37 µM (active) and 8.63 µM (active) and 13.3 µM (active) in assay [14].

As for `CCC1(c2ccccc2)C(=O)NCNC1=O`, the Potency entry in assay [1], in [2], in assay [3], in assay [6], in [9] and in [11] was “inactive” each time. Further, the Potency result in assay [17], in assay [12], in [13] and in assay [20] was “inactive” in each case. In addition, the compound was called inactive in assay [5], in assay [7], in assay [10], in assay [16] and in assay [15].

For the compound `CCCN(CCC)S(=O)(=O)c1ccc(C(=O)O)cc1`, the Potency entry in assay [1], in assay [2], in [3], in assay [18], in assay [6] and in [8] was “inactive” in each case. Further, the Potency result in assay [9], in assay [11], in [17], in [12], in [13] and in assay [19] was “inactive” in each case. For the same compound, the compound was classed as inactive in [5], in assay [7], in assay [10], in [16] and in [15].

`CCOc1ccc(NC(=O)CC(C)O)cc1` (stereo not given): the Potency result in assay [1], in [2], in assay [3], in [6], in assay [9] and in [11] was “inactive” throughout. Besides, the Potency result in assay [12] and in assay [13] was “inactive” throughout. In addition, the result in [5], in assay [7], in [10] and in [15] was inactive.

Regarding `CCCCCCCCCCCCCCCC(=O)O`, the Potency entry in [1], in assay [2], in [3], in assay [6], in assay [9] and in assay [11] was “inactive” throughout. For the same compound, the Potency entry in [17], in [12], in assay [13] and in assay [20] was “inactive” each time. The outcome in [5], in assay [7], in assay [10], in assay [16] and in [15] was inactive.

For the compound `CCCCOC(=O)CC(CC(=O)OCCCC)(OC(C)=O)C(=O)OCCCC`, the Potency entry in assay [1], in assay [2], in assay [3], in assay [6], in assay [9] and in [11] was “inactive” throughout. Also, the Potency entry in assay [17], in assay [12] and in assay [13] was “inactive” in each case. The call in [5], in [7], in assay [10] and in assay [16] was inactive.

On to `NS(=O)(=O)c1cc(C(=O)O)c(NCc2ccco2)cc1Cl`, for which the Potency result in [1], in assay [2], in [3], in assay [4], in [6] and in assay [8] was “inactive” each time. Further, the Potency result in assay [9], in assay [11], in assay [12], in assay [13] and in assay [14] was “inactive” throughout. For the same compound, the compound was called inactive in assay [5], in assay [7], in [10] and in assay [15].

(Values after PubChem BioAssay (Tox21).)
